The text below walks through data of PubChem BioAssay (NCI).

This is part of a sample that, as a whole, favours compounds with a hit. Of some 83,000 tested, about 20% had one in any assay.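 A percent growth of 40 corresponds to 60% growth inhibition; 0 means no net growth; -100 means all cells died. Active threshold: below 10.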 Values without a mark were called inactive. Calls of active or inactive are those of the source.

Some test systems named below: HCT-15 colon; HT29 colon; SNB-19 CNS; U251 CNS; PC-3 prostate; SK-MEL-5 melanoma; UACC-62 melanoma; LOX IMVI melanoma; SK-MEL-28 melanoma; SK-MEL-2 melanoma; EKVX NSCLC; SN12C renal; UO-31 renal; TK-10 renal; ACHN renal; CAKI-1 renal; CCRF-CEM leukemia; MOLT-4 leukemia; A498 renal; SNB-75 CNS.
Assay in all cases: NCI-60 one-dose screen, 48 h (100 = growth as untreated, 0 = no growth, -100 = all killed)
What all share (settings): 10 µM unless noted

`O=C(Nc1cccnc1Nc1ccccc1)c1cn(Cc2cccc(Oc3ccccc3)c2)nn1`: the growth in the assay on HCT-15 colon is 30.5%; in the assay on HT29 colon it was 38.2%; in the assay on SNB-19 CNS, 64.5%; in the assay with U251 CNS, 54.4%; in the assay on PC-3 prostate, 49.3%; with SK-MEL-5 melanoma it was 26.6%. The growth is 32.8% with UACC-62 melanoma; 37% in the assay with LOX IMVI melanoma; 55.1% in the assay on SK-MEL-28 melanoma; 75.6% in the assay on SK-MEL-2 melanoma; 59.8% with EKVX NSCLC; 56.7% in the assay on SN12C renal. Moreover, the growth with UO-31 renal is 51.8%; in the assay on TK-10 renal, 82.1%; in the assay on ACHN renal, 76.6%; in the assay on CAKI-1 renal, 69.6%; with CCRF-CEM leukemia it was 47.4%; in the assay on MOLT-4 leukemia, 31.1%.
`CNC(=O)c1cc(Oc2ccc3c(c2)sc2nc(-c4ccc(NC(=O)[C@@H](NC(=O)OC)C(C)C)cc4)cn23)ccn1`: the growth is 73.2% in the assay on HCT-15 colon; 72.1% in the assay with HT29 colon; 91.1% with SNB-19 CNS; 81.6% in the assay on U251 CNS; 40.2% in the assay on PC-3 prostate; 5.33% (active) in the assay on SK-MEL-5 melanoma. For the same molecule, the growth was 42.9% in the assay with UACC-62 melanoma; 67.2% with LOX IMVI melanoma; 75.7% in the assay on SK-MEL-28 melanoma; 59.6% in the assay with SK-MEL-2 melanoma; 66.3% with EKVX NSCLC; 72.2% in the assay with SN12C renal. In addition, the growth was 52.5% in the assay with UO-31 renal; 85.4% in the assay on TK-10 renal; 83.3% with ACHN renal; 77.1% with CAKI-1 renal; 68.5% in the assay with A498 renal; 23.5% in the assay with CCRF-CEM leukemia. Further, in the assay on MOLT-4 leukemia, the growth is 23.8%.
Consider `Cn1cc(-c2csc(-c3cn(CCCN4CCOCC4)c4ccc(F)cc34)n2)c2cccnc21`, for which the growth in the assay with HCT-15 colon was 27.1%; in the assay with HT29 colon it was 1.97% (active); in the assay with SNB-19 CNS, 77.1%; in the assay on U251 CNS, 51.1%; with PC-3 prostate it was 29.6%; in the assay with SK-MEL-5 melanoma it was 25.1%. Besides, the growth in the assay on UACC-62 melanoma is 72.2%; with LOX IMVI melanoma it was 26.6%; in the assay with SK-MEL-28 melanoma, 77.5%; in the assay on SK-MEL-2 melanoma, 86.3%; in the assay with EKVX NSCLC it was 63%; in the assay with SN12C renal it was 78.5%. In addition, the growth is 50.2% with UO-31 renal; 75.1% with TK-10 renal; 63.8% in the assay with ACHN renal; 79% in the assay with CAKI-1 renal; 36.1% in the assay on A498 renal; 36.4% with CCRF-CEM leukemia. Also, in the assay on MOLT-4 leukemia, the growth is 32.1%.
For the molecule `CC1(C)CC[C@]23CC[C@]4(C)[C@H](CC[C@@H]5[C@@]6(C)C/C(=C/O)C(=O)C(C)(C)[C@@H]6CC[C@]54C)[C@H]2[C@H]1OC3`, the growth was 110% in the assay with HCT-15 colon; 100% in the assay with HT29 colon; 98% in the assay with SNB-19 CNS; 105% with U251 CNS; 86.1% in the assay on PC-3 prostate; 101% in the assay with SK-MEL-5 melanoma. Besides, the growth in the assay with UACC-62 melanoma is 93%; in the assay on LOX IMVI melanoma it was 90.8%; in the assay on SK-MEL-28 melanoma it was 107%; in the assay with SK-MEL-2 melanoma, 108%; in the assay on EKVX NSCLC it was 98.4%; in the assay with SN12C renal it was 99.2%. Besides, the growth with UO-31 renal was 85%; in the assay with TK-10 renal it was 113%; in the assay on ACHN renal, 110%; with CAKI-1 renal it was 91.1%; in the assay with A498 renal, 105%; in the assay with CCRF-CEM leukemia, 99.5%. For the same molecule, in the assay on MOLT-4 leukemia, the growth is 97.7%.
On to `CCCCn1c(NC(C)=O)c(S(=O)(=O)c2ccccc2)c2nc3ccccc3nc21`, for which the growth in the assay with HCT-15 colon was 101%; in the assay on HT29 colon, 124%; with U251 CNS, 103%; in the assay on PC-3 prostate, 96%; in the assay on SK-MEL-5 melanoma, 100%; in the assay on UACC-62 melanoma it was 97.8%. In addition, the growth with LOX IMVI melanoma is 101%; with SK-MEL-28 melanoma, 122%; in the assay on SK-MEL-2 melanoma, 121%; in the assay on EKVX NSCLC, 95.5%; in the assay with SN12C renal it was 103%; with UO-31 renal, 92%. Moreover, the growth with TK-10 renal was 99.7%; in the assay on ACHN renal, 106%; in the assay with CAKI-1 renal, 104%; in the assay on A498 renal, 87.3%; with CCRF-CEM leukemia, 77.7%; in the assay on MOLT-4 leukemia, 82.5%.
For the molecule `O=C1CCCCN1c1ccc(C2=NCCCN2)cc1`, the growth was 101% in the assay on HCT-15 colon; 87.6% in the assay with HT29 colon; 79.3% with U251 CNS; 79.9% in the assay with PC-3 prostate; 97.5% with SK-MEL-5 melanoma; 87.7% in the assay with LOX IMVI melanoma. Moreover, the growth in the assay on SK-MEL-28 melanoma was 91.4%; with SK-MEL-2 melanoma it was 111%; with EKVX NSCLC it was 97.8%; in the assay with SN12C renal, 92.9%; in the assay with UO-31 renal, 79.1%; with TK-10 renal it was 98.8%. The growth with ACHN renal is 95.7%; in the assay with CAKI-1 renal it was 100%; in the assay on A498 renal, 93.7%; with CCRF-CEM leukemia, 116%; in the assay on MOLT-4 leukemia, 80%.
Turning to `CCCC(O)Cn1ncc(C(=O)OCC)c1NC(=O)NCc1cccc(C(F)(F)F)c1` (stereo unspecified), the growth is 104% with HCT-15 colon; 85.9% in the assay with HT29 colon; 104% in the assay on SNB-19 CNS; 105% with U251 CNS; 64.7% in the assay with PC-3 prostate; 93.6% with SK-MEL-5 melanoma. Moreover, the growth in the assay on UACC-62 melanoma is 80.1%; in the assay with LOX IMVI melanoma it was 87.5%; in the assay with SK-MEL-28 melanoma, 105%; in the assay with SK-MEL-2 melanoma it was 73.4%; with EKVX NSCLC, 90.5%; with SN12C renal, 93.7%. In addition, the growth was 65% with UO-31 renal; 90.4% in the assay on TK-10 renal; 97.7% in the assay on ACHN renal; 83.8% with CAKI-1 renal; 99% with A498 renal; 5.39% (active) in the assay on CCRF-CEM leukemia. Further, the growth in the assay on MOLT-4 leukemia was 62%.
`O=C1/C(=C/c2cccc(Br)c2)COc2ccc(O)cc21`: the growth was 21.4% with HCT-15 colon; 15% in the assay on HT29 colon; 64.4% in the assay on SNB-75 CNS; 18.3% with U251 CNS; 51.2% in the assay on PC-3 prostate; 88.3% in the assay on SK-MEL-5 melanoma. The growth is 42.6% in the assay on UACC-62 melanoma; -37.1% (active) with LOX IMVI melanoma; 98.8% in the assay on SK-MEL-28 melanoma; 79.2% in the assay with SK-MEL-2 melanoma; 78.4% in the assay with EKVX NSCLC; 4.81% (active) with SN12C renal. The growth is 54.1% in the assay with UO-31 renal; 93.1% in the assay with TK-10 renal; 54.6% with ACHN renal; 63.5% in the assay with CAKI-1 renal; 0.865% (active) in the assay on CCRF-CEM leukemia; 6.15% (active) with MOLT-4 leukemia.
On to `CCN(CC)c1ccc(-c2cc(-c3cc(OC)c(OC)c(OC)c3)nc(N3CCC(O)CC3)c2C#N)cc1`, for which the growth with HCT-15 colon was -36.7% (active); in the assay with HT29 colon it was -32.7% (active); in the assay on SNB-19 CNS it was 15.4%; in the assay on U251 CNS, -32.5% (active); with PC-3 prostate, 13.1%; with SK-MEL-5 melanoma, -99.4% (active). Also, the growth with UACC-62 melanoma was -49.9% (active); with LOX IMVI melanoma it was -27.8% (active); in the assay with SK-MEL-28 melanoma, -46.6% (active); in the assay on SK-MEL-2 melanoma, -66.6% (active); with EKVX NSCLC, 18.6%; in the assay on SN12C renal it was 13.5%. The growth with UO-31 renal is -43.9% (active); in the assay with TK-10 renal, 3.06% (active); in the assay on ACHN renal it was 7.6% (active); in the assay on CAKI-1 renal, -31.7% (active); with A498 renal, 29%; in the assay with CCRF-CEM leukemia it was 16.4%. For the same molecule, in the assay with MOLT-4 leukemia, the growth is 2.73% (active).
